PubChem BioAssay (EPA / NIEHS)
Where “and” joins values, the source holds several entries; their conditions need not be identical. Equal values may be shown once. Results filed as inconclusive are left out. The source holds several records for some structures; these can differ, active in one and inactive in another. Calls of active or inactive are those of the source. How the source made its calls, unless noted: active means hit-call score of the fitted dose curve at least 0.9, where 1 is the maximum; inconclusive means response in the unintended direction; inactive means score below 0.9.

Columns and labels:
[1] = system: Sodium/Iodide Symporter (NIS), SLC5A5 (gene 6528); test: CPHEA_Stoker_NIS_Inhibition_RAIU: CPHEA's Radioactive Iodide Uptake (RAIU) Assay for Sodium/Iodide Symporter (NIS) Inhibition, Stoker and Laws Labs (AID 2283841)
Procedure, shortened: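 HEK293T cells stably expressing human NIS (hNIS-HEK293T-EPA) were exposed to test chemicals at 0.001–100uM (0.5% final DMSO) with 125I at a final 329pM in HBSS/10mM HEPES pH 7.4. After 2 hours at room temperature and ice-cold washes, intracellular 125I was counted as CPM and normalized to DMSO wells.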

[2] = CPHEA_Stoker_NIS_Cytotoxicity: Cytotoxicity Assessment for CPHEA's Radioactive Iodide Uptake (RAIU) Assay for Sodium/Iodide Symporter (NIS) Inhibition, Stoker and Laws Labs (AID 2283897);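 on AC50: active means loss of ATP signal versus DMSO meaning cytotoxicity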
Procedure, shortened: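 hNIS-HEK293T-EPA human kidney cells were exposed for 2 hours at room temperature to test chemicals (0.001–100uM, 0.5% final DMSO) in HEPES-buffered HBSS, pH 7.4. Viability was read as ATP content by luciferase bioluminescence, loss of signal versus DMSO.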

[3] = target: Peroxisome proliferator-activated receptor gamma (Homo sapiens) (UniProt P37231); test: ATG_hPPARg_XSP2: Attagene TRANS-FACTORIAL Multi-Species (XSP2) HepG2 Assay for human Peroxisome Proliferator-activated Receptor gamma (PPARg) (AID 2283829);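 further: actives raise reporter mRNA above DMSO so AC50 reflects PPARg activation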
Procedure, shortened: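 Transient MRTU transfection, HepG2; TRANS format (exogenous NR-Gal4 chimeras). 24 h chemical exposure with 3 nM 6-alpha-fluorotestosterone and 1.5 nM norgestrel present. Readout: reporter mRNA via RT-PCR/CE fluorescence, up-direction vs DMSO.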

[4] = target: Nuclear receptor subfamily 1 group I member 2 (Mus musculus) (UniProt O54915); test: ATG_mPXR_XSP2: Attagene TRANS-FACTORIAL Multi-Species (XSP1) HepG2 Assay for mouse Pregnane X Receptor (PXR) (AID 2283831)
Procedure, shortened: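 Transient HepG2 transfection, multiplexed GAL4-UAS reporters, NR-GAL4 chimeras. 24 h compound exposure. Readout: reporter mRNA, RT-PCR, fluorescent capillary electrophoresis; positive direction vs DMSO baseline.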

[5] = target: zebrafish Thyroid Hormone Receptor alpha (TRa), thraa (gene 30670) (UniProt Q98867); test: ATG_zfTRa_XSP2: Attagene TRANS-FACTORIAL Multi-Species (XSP1) HepG2 Assay for zebrafish Thyroid Hormone Receptor alpha (TRa) (AID 2283832);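 further: actives raise zebrafish TRa-Gal4 reporter transcript above DMSO baseline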
Procedure, shortened: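 HepG2, transient MRTU transfection, exogenous NR-Gal4 chimeras; 24 h dosing; mRNA readout via RT-PCR/CE fluorescence; positive direction vs DMSO.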

[6] = system: zebrafish Peroxisome Proliferator-activated Receptor gamma (PPARg), gene 557037; test: ATG_zfPPARg_XSP2: Attagene TRANS-FACTORIAL Multi-Species (XSP2) HepG2 Assay for zebrafish Peroxisome Proliferator-activated Receptor gamma (PPARg) (AID 2283833);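 further: reporter mRNA from a zebrafish PPARg GAL4 chimera measured by RT-PCR and capillary electrophoresis; actives increase reporter signal over DMSO so AC50 reflects activation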
Procedure, shortened: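 Transfect HepG2 with multiplexed GAL4-UAS reporter constructs; dose chemical 24 h; isolate RNA, reverse-transcribe, PCR-amplify, label and digest reporter products; resolve by capillary electrophoresis. Activity taken as increase over DMSO.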

[7] = system: turtle Thyroid Hormone Receptor, alpha (TRa), gene 101949057; test: ATG_trTRa_XSP2: Attagene TRANS-FACTORIAL Multi-Species (XSP1) HepG2 Assay for turtle Thyroid Hormone Receptor, alpha (TRa) (AID 2283834);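 further: hits raise reporter mRNA over the DMSO baseline so AC50 marks activators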
Procedure, shortened: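 Readout: reporter mRNA induction, fluorescence after RT-PCR, HpaI digestion and capillary electrophoresis. Transiently transfected HepG2, exogenous NR-Gal4 chimera driving GAL4-UAS reporter, 24 h compound exposure. Activity fitted upward relative to DMSO baseline.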

[8] = ATG_M_61_XSP2: Attagene TRANS-FACTORIAL Multi-Species (XSP2) HepG2 Assay for M61 Transcription Factor (Internal Marker) (AID 2283835; active means hit-call score of the fitted dose curve at least 0.9, where 1 is the maximum; inactive means score below 0.9;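 further: active means a rise in signal above the DMSO baseline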)
Procedure, shortened: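 Internal background marker, read as RT-PCR/capillary-electrophoresis reporter mRNA 24 h post-dose in transiently transfected HepG2 cells. Androgen receptor stimulated with 3 nM 6-alpha-fluorotestosterone plus 1.5 nM norgestrel; gain of signal versus DMSO analysed.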

[9] = target: zebrafish Thyroid Hormone Receptor beta (TRb), thrb (gene 30607) (UniProt Q9PVE4); test: ATG_zfTRb_XSP2: Attagene TRANS-FACTORIAL Multi-Species (XSP1) HepG2 Assay for zebrafish Thyroid Hormone Receptor beta (TRb) (AID 2283836)
Procedure, shortened: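 Transfect HepG2 with multiple reporter transcription units, dose chemical, incubate 24 h. Isolate RNA, reverse-transcribe, amplify and fluorescently label reporter sequences, digest with HpaI, then resolve by capillary electrophoresis. Positive direction fitted against DMSO.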

[10] = target: human Thyroid hormone Receptor alpha (TRa), THRA (gene 7067) (UniProt P10827); test: ATG_hTRa_XSP2: Attagene TRANS-FACTORIAL Multi-Species (XSP2) HepG2 Assay for human Thyroid hormone Receptor alpha (TRa) (AID 2283838)
Procedure, shortened: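 Reporter transcripts were read by RT-PCR with fluorescent primer extension, HpaI digestion and capillary electrophoresis. These came from HepG2 cells carrying multiplexed TRa-Gal4 TRANS constructs, harvested 24 hours after dosing. The medium also held 6-alpha-fluorotestosterone (3 nM) and norgestrel (1.5 nM), and increases were fitted against DMSO.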

[11] = target: frog Thyroid hormone Receptor alpha (TRa), thra-a (gene 397942) (UniProt P15204); test: ATG_frTRa_XSP2: Attagene TRANS-FACTORIAL Multi-Species (XSP2) HepG2 Assay for frog Thyroid hormone Receptor alpha (TRa) (AID 2283839)
Procedure, shortened: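 Read-out: fluorescent reporter-transcript fragments resolved by capillary electrophoresis after RT-PCR and HpaI cut. Human HepG2 liver cells carry a transfected frog TRα-Gal4 chimera driving a UAS reporter; 24 h exposure, DMSO baseline, positive-direction fit.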

[12] = target: human Thyroid hormone Receptor beta (TRb), THRB (gene 7068) (UniProt P10828); test: ATG_hTRb_XSP2: Attagene TRANS-FACTORIAL Multi-Species (XSP2) HepG2 Assay for human Thyroid hormone Receptor beta (TRb) (AID 2283840);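 further: actives raise reporter mRNA so potency reflects agonist-like gain of signal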
Procedure, shortened: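 Read-out: reporter mRNA induction (RT-PCR, 6-FAM labeling, capillary electrophoresis), gain-of-signal relative to DMSO baseline. Transiently transfected HepG2 TRANS multiplex (NR-Gal4 chimeras, GAL4-UAS reporters), 24 h chemical exposure; medium contained 3 nM 6-alpha-fluorotestosterone plus 1.5 nM norgestrel.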

[13] = ATG_M_32_XSP2: Attagene TRANS-FACTORIAL Multi-Species (XSP2) HepG2 Assay for M19 Transcription Factor (Internal Marker) (AID 2283826)
Procedure, shortened: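 Read-out: fluorescent reporter mRNA fragments resolved by capillary electrophoresis after RT-PCR, gain-of-signal versus DMSO baseline. Cells were human HepG2 carrying transfected multi-reporter units, exposed 24 h. Medium contained 3 nM 6-alpha-fluorotestosterone plus 1.5 nM norgestrel.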

[14] = ATG_XTT_Cytotoxicity_XSP2: Cytotoxicity Assessment in the Attagene TRANS-FACTORIAL Multi-Species (XSP2) HepG2 Assay (AID 2283837)
Procedure, shortened: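 XTT-based cell number read-out in human HepG2 liver cells carrying transfected reporter units, measured 24 h after chemical dosing. Activity is signal loss versus DMSO baseline.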

Measured: AC50

Sequence of human Thyroid hormone Receptor alpha (TRa), THRA (gene 7067) (P10827 whole entry, looked up, the tested form may be a part): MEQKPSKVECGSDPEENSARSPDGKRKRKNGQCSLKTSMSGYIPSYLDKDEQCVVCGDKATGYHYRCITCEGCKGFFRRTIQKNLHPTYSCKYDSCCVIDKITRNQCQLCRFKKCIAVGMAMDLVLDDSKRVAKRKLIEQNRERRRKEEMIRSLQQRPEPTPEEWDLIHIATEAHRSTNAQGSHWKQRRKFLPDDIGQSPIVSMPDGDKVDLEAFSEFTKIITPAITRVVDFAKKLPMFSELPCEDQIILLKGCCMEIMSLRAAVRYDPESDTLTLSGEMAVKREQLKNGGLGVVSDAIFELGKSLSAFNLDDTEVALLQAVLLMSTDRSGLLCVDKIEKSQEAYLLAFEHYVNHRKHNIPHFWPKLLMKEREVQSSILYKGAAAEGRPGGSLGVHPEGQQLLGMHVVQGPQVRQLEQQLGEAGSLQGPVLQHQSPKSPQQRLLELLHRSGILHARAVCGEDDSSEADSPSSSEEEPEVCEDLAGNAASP
Sequence of zebrafish Thyroid Hormone Receptor alpha (TRa), thraa (gene 30670) (Q98867 whole entry, looked up, the tested form may be a part): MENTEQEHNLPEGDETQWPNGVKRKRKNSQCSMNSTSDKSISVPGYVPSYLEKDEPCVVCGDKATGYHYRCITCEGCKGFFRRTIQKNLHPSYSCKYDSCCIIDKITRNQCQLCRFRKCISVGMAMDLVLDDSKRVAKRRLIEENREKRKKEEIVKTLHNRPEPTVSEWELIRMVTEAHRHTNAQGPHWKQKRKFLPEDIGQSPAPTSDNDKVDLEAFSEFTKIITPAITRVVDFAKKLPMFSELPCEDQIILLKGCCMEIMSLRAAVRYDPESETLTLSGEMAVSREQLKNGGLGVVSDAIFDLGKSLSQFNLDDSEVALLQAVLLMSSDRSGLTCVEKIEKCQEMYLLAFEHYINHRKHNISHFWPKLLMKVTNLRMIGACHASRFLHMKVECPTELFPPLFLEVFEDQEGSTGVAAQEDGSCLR
Sequence of Nuclear receptor subfamily 1 group I member 2 (Mus musculus) (O54915 whole entry, looked up, the tested form may be a part): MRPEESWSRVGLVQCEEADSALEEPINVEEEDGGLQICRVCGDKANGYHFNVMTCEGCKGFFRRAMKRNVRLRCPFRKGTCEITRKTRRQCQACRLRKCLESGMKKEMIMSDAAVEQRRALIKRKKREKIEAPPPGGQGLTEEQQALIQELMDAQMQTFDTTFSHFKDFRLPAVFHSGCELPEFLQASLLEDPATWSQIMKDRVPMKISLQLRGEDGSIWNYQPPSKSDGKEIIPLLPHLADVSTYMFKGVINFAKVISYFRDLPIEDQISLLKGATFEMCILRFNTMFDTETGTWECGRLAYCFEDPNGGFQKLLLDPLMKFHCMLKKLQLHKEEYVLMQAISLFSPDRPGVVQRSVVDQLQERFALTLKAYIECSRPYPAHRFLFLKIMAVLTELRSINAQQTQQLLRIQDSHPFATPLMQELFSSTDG
Sequence of human Thyroid hormone Receptor beta (TRb), THRB (gene 7068) (P10828 whole entry, looked up, the tested form may be a part): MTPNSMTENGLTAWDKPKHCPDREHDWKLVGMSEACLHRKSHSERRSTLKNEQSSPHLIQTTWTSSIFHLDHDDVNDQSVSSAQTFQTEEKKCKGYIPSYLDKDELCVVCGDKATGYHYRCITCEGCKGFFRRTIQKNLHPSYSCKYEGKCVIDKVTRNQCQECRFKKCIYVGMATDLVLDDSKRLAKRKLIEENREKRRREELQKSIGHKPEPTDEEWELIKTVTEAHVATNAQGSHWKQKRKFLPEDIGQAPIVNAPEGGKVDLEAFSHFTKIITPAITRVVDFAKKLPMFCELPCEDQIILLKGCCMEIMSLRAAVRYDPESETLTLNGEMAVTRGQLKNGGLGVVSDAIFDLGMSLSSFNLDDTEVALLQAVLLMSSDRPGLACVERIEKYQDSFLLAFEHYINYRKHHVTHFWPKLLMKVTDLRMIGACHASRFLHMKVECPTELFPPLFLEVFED
Sequence of frog Thyroid hormone Receptor alpha (TRa), thra-a (gene 397942) (P15204 whole entry, looked up, the tested form may be a part): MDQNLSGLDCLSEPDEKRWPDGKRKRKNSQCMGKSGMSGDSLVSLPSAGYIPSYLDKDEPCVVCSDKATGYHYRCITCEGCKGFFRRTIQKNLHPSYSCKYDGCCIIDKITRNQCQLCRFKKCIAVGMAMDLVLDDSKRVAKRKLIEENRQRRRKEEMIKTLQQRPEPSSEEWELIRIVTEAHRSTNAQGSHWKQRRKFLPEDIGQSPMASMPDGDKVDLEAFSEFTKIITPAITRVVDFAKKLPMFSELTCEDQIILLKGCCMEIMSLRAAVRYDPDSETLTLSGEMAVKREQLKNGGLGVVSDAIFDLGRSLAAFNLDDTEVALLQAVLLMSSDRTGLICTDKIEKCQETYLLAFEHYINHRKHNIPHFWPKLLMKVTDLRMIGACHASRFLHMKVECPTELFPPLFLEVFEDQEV
Sequence of zebrafish Thyroid Hormone Receptor beta (TRb), thrb (gene 30607) (Q9PVE4 whole entry, looked up): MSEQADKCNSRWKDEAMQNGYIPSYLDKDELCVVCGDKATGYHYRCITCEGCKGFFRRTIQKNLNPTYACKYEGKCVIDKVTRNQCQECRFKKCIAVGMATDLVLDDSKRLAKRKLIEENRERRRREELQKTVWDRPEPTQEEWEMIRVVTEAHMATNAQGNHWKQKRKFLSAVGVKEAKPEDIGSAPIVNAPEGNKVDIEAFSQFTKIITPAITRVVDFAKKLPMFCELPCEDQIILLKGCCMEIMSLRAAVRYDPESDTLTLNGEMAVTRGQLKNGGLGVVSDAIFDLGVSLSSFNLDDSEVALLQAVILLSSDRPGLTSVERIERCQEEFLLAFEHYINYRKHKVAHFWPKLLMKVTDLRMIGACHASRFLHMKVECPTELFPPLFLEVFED
Sequence of Peroxisome proliferator-activated receptor gamma (Homo sapiens) (P37231 whole entry, looked up, the tested form may be a part): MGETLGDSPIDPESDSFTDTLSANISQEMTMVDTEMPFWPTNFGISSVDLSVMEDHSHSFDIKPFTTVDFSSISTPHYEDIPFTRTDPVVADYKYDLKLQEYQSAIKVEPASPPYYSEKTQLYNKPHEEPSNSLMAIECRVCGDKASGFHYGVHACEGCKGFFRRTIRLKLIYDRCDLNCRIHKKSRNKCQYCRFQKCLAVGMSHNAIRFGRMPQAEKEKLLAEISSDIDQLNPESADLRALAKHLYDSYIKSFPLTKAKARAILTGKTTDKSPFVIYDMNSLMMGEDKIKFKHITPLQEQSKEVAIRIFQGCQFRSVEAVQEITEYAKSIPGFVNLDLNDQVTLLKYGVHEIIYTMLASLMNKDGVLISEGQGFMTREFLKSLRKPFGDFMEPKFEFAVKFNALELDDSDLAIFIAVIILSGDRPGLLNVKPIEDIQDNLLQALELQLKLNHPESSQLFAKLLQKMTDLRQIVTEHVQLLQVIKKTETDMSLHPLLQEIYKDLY

C=C(C)[C@H]1Cc2c(ccc3c2O[C@@H]2COc4cc(OC)c(OC)cc4[C@@H]2C3=O)O1
active: [1] 0.0708 µM
inactive: [2]

CCOC(=O)COc1cc(-c2nn(C)c(OC(F)F)c2Cl)c(F)cc1Cl
inactive: [1] | [2]

CCOP(=S)(OCC)Oc1ccc([N+](=O)[O-])cc1
inactive: [1] | [2]

COP(=O)(OC)OC(Br)C(Cl)(Cl)Br (centres undefined)
inactive: [1] | [2]

CCCCOC(=O)[C@@H](C)Oc1ccc(Oc2ccc(C#N)cc2F)cc1
inactive: [1] | [2]

CC1(C(=O)Nc2ccc(O)c(Cl)c2Cl)CCCCC1
inactive: [1] | [2]

Cc1cc(C2CC2)nc(Nc2ccccc2)n1
inactive: [2]
active: [1] 44 µM

C#CCC1=C(C)C(OC(=O)C2C(C=C(C)C)C2(C)C)CC1=O (centres undefined)
inactive: [5] | [6] | [7] | [8] | [9] | [10] | [11] | [12] | [2]
active: [3] 22.6 µM | [4] 712 nM | [1] 47.5 µM

COc1cccc(C(=O)NN(C(=O)c2cc(C)cc(C)c2)C(C)(C)C)c1C
inactive: [2]
active: [1] 15.8 µM

CCc1cccc(C)c1N(C(=O)CCl)C(C)COC (centres undefined)
active: [3] 55.8 µM | [4] 3960 nM
inactive: [13] | [5] | [6] | [8] | [9] | [11]

CSc1nc(NC(C)C)nc(NC(C)C)n1
inactive: [1] | [2]

CC(COc1ccc(Oc2ccccc2)cc1)Oc1ccccn1 (centres undefined)
inactive: [1] | [2]

CON=C(C(=O)OC)c1ccccc1CON=C(C)c1cccc(C(F)(F)F)c1
active: [1] 2.05 µM
inactive: [2]

CCC(CC)Nc1c([N+](=O)[O-])cc(C)c(C)c1[N+](=O)[O-]
inactive: [13] | [3] | [5] | [6] | [7] | [8] | [9] | [10] | [11] | [12] | [1] | [2]
active: [4] 266 nM and 269 nM

N#CSCSC#N
active: [1] 18.3 µM | [2] 41.4 µM

COc1ccc(C(=CC(=O)N2CCOCC2)c2ccc(Cl)cc2)cc1OC
active: [3] 19.8 µM | [4] 4.65 µM and 4.32 µM
inactive: [3] | [5] | [6] | [8] | [9] | [14] | [10] | [11] | [12]

CCOP(=S)(OCC)Oc1ccc2c(C)c(Cl)c(=O)oc2c1
active: [3] 27 µM | [4] 9.08 nM | [7] 64.7 µM | [1] 9.92 µM | [2] 27.7 µM
inactive: [13] | [6] | [8] | [9] | [10] | [11] | [12]

CCCOCC(=Nc1ccc(Cl)cc1C(F)(F)F)n1ccnc1
active: [3] 0.909 µM | [4] 9900 nM | [1] 29 µM | [2] 38.1 µM
inactive: [13] | [5] | [6] | [8] | [9]
